In ChEMBL document CHEMBL1961873, “Compounds: GSK PKIS; Assays: Nanosyn kinase panel” (2012) one finds inhibition data, which are given here for 1 molecule.

For test [1], the target named is Sphingosine kinase 1 (Homo sapiens) (UniProt Q9NYA1). To be noted: at 1 µM.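 Further: mean SPHK1 inhibition value reported from the GSK PKIS kinase panel screen.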
Test [2] addresses T1, Sphingosine kinase 2 (Homo sapiens) (UniProt Q9NRA0).
T1 sequence (whole entry): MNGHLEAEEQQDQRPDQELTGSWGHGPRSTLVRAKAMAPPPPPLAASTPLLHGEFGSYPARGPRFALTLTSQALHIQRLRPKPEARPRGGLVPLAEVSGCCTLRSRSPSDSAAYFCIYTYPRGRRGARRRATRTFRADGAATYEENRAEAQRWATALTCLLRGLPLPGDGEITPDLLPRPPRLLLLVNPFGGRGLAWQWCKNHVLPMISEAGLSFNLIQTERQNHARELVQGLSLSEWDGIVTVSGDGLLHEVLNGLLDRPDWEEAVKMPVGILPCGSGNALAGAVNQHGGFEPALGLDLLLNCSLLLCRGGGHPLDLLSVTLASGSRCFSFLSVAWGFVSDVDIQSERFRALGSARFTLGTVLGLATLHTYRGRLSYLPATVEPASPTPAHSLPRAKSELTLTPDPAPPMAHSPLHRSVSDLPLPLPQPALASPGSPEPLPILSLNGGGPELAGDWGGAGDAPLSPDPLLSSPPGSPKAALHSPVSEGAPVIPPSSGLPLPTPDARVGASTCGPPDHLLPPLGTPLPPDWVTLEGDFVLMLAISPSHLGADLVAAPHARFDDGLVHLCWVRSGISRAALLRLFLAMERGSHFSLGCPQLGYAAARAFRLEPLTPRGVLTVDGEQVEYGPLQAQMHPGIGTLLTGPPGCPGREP
To be noted: at 0.1 µM.

Test [3] has as its target T1, Sphingosine kinase 2 (Homo sapiens). To be noted: at 1 µM.
For test [4], the target named is Casein kinase II subunit alpha (Homo sapiens) (UniProt P68400). To be noted: at 0.1 µM.
For test [5] the target is unchanged. To be noted: at 1 µM.
Test [6] has as its target T2, Inhibitor of nuclear factor kappa-B kinase subunit alpha (Homo sapiens) (UniProt O15111).
T2 sequence (whole entry): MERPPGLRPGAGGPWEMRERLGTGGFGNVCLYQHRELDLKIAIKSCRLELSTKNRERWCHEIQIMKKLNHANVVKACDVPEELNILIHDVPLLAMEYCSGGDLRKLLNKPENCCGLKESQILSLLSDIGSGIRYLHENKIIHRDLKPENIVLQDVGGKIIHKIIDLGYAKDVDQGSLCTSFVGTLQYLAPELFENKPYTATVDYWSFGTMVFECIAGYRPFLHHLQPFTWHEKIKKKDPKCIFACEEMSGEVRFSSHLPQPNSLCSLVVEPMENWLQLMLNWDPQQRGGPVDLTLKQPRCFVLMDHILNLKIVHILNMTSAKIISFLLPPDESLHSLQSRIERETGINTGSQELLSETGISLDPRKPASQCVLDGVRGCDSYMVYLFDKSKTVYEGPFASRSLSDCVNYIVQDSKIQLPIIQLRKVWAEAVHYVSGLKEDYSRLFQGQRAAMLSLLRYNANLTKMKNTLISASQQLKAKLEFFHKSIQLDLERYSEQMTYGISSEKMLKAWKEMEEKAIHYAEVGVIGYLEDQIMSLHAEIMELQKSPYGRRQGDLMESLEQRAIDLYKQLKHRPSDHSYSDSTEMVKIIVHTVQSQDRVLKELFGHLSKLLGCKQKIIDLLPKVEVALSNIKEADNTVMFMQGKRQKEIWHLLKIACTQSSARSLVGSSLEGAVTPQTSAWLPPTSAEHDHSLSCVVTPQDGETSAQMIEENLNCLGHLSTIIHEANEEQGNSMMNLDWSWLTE
To be noted: at 0.1 µM.

Test [7] concerns the target T2, Inhibitor of nuclear factor kappa-B kinase subunit alpha (Homo sapiens). To be noted: at 1 µM.
Test [8] has as its target T3, Inhibitor of nuclear factor kappa-B kinase subunit beta (Homo sapiens) (UniProt O14920).
T3 sequence (whole entry): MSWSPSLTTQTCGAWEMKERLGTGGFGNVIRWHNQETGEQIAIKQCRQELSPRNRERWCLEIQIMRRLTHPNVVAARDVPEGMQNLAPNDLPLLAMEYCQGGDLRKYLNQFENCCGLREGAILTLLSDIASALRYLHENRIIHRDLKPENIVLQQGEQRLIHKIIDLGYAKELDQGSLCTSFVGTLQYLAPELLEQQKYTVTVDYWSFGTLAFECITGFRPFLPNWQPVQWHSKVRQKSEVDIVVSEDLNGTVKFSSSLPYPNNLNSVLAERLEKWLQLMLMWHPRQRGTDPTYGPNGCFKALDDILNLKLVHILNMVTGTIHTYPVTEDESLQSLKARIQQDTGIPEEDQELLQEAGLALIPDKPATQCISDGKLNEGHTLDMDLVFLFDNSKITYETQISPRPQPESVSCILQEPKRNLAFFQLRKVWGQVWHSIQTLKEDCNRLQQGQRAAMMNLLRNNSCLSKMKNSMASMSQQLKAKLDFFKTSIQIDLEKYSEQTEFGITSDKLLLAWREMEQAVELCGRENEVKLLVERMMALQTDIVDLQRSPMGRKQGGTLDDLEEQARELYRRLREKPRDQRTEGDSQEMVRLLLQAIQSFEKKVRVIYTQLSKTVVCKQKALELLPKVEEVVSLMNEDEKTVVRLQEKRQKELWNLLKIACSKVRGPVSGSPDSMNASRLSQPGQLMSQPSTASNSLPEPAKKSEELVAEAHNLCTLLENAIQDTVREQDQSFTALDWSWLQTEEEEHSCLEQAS
To be noted: at 0.1 µM.

The target in test [9] is T3, Inhibitor of nuclear factor kappa-B kinase subunit beta (Homo sapiens). To be noted: at 1 µM.
Test [10] deals with T4, Inhibitor of nuclear factor kappa-B kinase subunit epsilon (Homo sapiens) (UniProt Q14164).
T4 sequence (whole entry): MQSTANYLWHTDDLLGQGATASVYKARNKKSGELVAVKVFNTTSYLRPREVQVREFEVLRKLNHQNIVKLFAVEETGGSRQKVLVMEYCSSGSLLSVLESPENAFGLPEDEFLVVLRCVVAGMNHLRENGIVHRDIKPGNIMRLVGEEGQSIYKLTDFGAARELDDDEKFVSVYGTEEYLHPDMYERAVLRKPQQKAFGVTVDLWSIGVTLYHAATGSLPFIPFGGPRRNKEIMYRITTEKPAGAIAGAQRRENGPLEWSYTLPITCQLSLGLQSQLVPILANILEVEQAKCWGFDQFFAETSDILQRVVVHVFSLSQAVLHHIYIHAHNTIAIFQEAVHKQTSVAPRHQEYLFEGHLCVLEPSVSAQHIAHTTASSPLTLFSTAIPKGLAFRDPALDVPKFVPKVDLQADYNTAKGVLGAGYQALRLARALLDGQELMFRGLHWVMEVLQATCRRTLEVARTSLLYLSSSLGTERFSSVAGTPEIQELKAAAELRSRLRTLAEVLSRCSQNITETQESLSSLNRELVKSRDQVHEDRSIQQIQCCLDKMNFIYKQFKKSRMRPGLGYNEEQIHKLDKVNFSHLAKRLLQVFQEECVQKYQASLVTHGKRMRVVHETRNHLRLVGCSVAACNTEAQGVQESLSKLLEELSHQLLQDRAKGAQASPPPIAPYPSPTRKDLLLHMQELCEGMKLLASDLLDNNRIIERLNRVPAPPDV
To be noted: at 0.1 µM.

Test [11] has as its target T4, Inhibitor of nuclear factor kappa-B kinase subunit epsilon (Homo sapiens). To be noted: at 1 µM.
The target in test [12] is T5, Serine/threonine-protein kinase Nek1 (Homo sapiens) (UniProt Q96PY6).
T5 sequence (whole entry): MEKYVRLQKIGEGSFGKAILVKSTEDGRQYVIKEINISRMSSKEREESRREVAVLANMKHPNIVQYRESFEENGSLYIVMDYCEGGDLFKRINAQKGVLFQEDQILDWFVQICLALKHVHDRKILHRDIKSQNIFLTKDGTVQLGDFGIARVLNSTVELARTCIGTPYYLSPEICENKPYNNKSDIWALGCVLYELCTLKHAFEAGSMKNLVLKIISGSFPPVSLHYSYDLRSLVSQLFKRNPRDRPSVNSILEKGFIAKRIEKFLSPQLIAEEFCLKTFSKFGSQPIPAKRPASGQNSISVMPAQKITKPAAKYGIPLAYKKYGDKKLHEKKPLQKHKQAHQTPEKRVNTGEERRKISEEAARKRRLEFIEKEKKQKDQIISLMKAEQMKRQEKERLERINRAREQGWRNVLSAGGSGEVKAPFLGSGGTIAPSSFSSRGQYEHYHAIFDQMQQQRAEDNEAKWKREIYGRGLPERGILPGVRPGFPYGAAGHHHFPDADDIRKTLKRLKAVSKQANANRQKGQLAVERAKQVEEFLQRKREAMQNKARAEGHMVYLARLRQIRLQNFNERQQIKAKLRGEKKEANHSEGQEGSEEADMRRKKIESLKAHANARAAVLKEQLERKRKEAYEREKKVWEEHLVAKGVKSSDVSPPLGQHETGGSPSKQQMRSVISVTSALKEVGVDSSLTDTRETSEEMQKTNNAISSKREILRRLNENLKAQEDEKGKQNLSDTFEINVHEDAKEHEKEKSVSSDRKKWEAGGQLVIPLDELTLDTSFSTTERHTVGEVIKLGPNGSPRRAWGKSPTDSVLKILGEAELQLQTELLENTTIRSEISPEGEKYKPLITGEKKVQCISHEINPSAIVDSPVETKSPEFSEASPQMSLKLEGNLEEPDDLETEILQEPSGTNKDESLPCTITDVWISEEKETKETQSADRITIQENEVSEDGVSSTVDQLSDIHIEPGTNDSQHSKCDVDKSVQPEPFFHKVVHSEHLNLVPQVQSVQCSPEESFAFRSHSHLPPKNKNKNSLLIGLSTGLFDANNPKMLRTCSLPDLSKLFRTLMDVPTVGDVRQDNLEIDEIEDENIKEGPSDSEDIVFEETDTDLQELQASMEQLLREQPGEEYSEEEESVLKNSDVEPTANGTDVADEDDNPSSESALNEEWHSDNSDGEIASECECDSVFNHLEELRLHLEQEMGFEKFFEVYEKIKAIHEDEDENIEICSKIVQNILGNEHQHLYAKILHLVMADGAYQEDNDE
To be noted: at 0.1 µM.

The target of test [13] is T5, Serine/threonine-protein kinase Nek1 (Homo sapiens). To be noted: at 1 µM.
The target in test [14] is T6, Serine/threonine-protein kinase Nek2 (Homo sapiens) (UniProt P51955).
T6 sequence (whole entry): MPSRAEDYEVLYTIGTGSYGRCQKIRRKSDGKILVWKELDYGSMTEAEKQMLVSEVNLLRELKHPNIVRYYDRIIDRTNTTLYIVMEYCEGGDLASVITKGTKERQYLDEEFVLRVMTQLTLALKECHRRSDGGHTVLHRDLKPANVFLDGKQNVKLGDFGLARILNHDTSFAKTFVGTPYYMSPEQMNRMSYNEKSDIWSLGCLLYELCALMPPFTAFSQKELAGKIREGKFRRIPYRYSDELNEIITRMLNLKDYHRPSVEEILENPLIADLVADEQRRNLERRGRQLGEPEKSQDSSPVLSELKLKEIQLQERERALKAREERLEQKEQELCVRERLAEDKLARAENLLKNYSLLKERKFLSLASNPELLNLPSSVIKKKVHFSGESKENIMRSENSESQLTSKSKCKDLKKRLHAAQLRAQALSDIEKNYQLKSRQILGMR
To be noted: at 0.1 µM.

Test [15] addresses T6, Serine/threonine-protein kinase Nek2 (Homo sapiens). To be noted: at 1 µM.
The target in test [16] is Serine/threonine-protein kinase Nek6 (Homo sapiens) (UniProt Q9HC98). To be noted: at 0.1 µM.
The target is the same in test [17]. To be noted: at 1 µM.
Test [18] addresses Serine/threonine-protein kinase Nek7 (Homo sapiens) (UniProt Q8TDX7). To be noted: at 0.1 µM.
For test [19] the target is unchanged. To be noted: at 1 µM.
Test [20] has as its target T7, Serine/threonine-protein kinase Nek9 (Homo sapiens) (UniProt Q8TD19).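 Further: reported value is the mean percent inhibition of NEK9.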
T7 sequence (whole entry): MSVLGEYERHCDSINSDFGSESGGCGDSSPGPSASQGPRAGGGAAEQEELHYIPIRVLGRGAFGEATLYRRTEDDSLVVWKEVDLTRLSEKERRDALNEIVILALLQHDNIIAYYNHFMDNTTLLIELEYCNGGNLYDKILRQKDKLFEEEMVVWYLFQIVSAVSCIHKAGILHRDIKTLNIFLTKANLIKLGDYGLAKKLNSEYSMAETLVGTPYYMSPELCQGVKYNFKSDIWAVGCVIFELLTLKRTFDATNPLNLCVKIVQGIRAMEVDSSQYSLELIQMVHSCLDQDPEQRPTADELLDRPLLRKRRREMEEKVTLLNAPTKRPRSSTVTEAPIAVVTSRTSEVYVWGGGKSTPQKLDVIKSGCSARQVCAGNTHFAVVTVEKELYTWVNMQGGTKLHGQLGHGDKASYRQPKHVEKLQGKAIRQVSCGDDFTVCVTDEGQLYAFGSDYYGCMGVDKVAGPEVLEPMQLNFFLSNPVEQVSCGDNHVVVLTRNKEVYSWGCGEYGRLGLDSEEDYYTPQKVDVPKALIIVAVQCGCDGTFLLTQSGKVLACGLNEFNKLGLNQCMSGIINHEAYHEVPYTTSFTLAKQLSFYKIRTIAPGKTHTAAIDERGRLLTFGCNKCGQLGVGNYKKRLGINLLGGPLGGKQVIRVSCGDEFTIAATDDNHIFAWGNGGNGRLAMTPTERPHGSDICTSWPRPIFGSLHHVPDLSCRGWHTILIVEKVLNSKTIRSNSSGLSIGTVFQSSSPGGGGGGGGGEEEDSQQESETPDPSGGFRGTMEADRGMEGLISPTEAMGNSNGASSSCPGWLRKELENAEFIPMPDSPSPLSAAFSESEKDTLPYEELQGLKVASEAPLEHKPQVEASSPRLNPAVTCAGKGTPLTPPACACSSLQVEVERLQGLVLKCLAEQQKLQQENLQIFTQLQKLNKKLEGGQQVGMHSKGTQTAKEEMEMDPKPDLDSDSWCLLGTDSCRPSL
To be noted: at 0.1 µM.

Sequence of Serine/threonine-protein kinase Nek7 (Homo sapiens) (Q8TDX7 whole entry, looked up): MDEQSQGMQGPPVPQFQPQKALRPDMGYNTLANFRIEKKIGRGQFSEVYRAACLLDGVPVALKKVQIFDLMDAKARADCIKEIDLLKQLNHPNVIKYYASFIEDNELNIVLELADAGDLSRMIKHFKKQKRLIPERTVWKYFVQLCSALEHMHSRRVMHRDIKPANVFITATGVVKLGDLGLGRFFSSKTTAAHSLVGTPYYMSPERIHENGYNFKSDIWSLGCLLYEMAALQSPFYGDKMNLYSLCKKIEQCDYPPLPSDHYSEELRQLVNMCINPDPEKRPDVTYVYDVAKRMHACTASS
Sequence of Casein kinase II subunit alpha (Homo sapiens) (P68400 whole entry, looked up): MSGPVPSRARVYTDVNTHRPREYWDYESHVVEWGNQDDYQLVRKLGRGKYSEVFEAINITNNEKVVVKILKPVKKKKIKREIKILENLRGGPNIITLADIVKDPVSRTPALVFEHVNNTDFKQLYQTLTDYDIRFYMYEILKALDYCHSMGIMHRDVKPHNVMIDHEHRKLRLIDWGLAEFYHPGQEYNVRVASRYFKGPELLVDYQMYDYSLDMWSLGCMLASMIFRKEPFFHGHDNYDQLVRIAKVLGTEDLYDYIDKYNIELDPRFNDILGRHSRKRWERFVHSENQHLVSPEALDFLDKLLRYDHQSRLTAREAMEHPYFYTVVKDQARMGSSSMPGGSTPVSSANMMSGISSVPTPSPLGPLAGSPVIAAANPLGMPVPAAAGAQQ
Sequence of Serine/threonine-protein kinase Nek6 (Homo sapiens) (Q9HC98 whole entry): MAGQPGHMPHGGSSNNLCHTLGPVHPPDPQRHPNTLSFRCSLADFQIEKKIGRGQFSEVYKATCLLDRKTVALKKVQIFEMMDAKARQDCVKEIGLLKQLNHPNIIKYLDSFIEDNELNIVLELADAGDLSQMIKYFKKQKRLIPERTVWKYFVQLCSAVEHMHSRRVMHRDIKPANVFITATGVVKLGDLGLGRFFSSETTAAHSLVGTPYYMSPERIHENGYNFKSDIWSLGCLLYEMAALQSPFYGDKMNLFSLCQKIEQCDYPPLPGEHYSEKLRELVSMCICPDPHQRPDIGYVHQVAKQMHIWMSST
Sequence of Sphingosine kinase 1 (Homo sapiens) (Q9NYA1 whole entry): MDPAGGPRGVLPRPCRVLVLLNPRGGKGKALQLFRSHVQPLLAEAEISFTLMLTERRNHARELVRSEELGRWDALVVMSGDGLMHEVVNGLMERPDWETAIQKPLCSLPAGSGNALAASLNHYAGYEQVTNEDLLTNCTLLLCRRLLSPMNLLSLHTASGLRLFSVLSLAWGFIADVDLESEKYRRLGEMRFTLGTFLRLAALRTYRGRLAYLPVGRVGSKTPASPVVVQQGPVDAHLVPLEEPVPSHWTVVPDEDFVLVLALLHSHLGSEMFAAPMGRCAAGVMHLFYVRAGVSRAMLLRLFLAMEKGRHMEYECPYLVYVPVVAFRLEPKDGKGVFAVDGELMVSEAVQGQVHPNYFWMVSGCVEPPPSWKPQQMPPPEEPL

For `COc1ccc(-c2cc3c(N)ncnc3o2)cc1`, the inhibition in test [1] was 0.27%; in test [2] it was 0.92%; in [3] it was -0.08%; in test [4], 4.9%; in test [5], 14.2%; in [6], -1.6%. The inhibition is -3.79% in test [7]; -0.63% in [8]; 6.4% in test [9]; -2.31% in test [10]; -1.16% in test [11]; 0.22% in test [12]. In addition, the inhibition in test [13] is 3.78%; in test [14], -1.56%; in [15], -1.7%; in test [16] it was -0.18%; in test [17], -1.06%; in [18], -2.18%. In addition, the figures for the inhibition in test [19] and in test [20] were -0.87% and 4.69%, respectively.

Usually inhibition stands for the relative decrease from the control value, in per cent.
